Our source for the inhibition values is PubChem BioAssay.

In general, inhibition refers to the change of the read-out against control, counted positive when it falls.

Values without a mark were called inactive. How the calls were made is not given here.

In this assay the target is Pantothenate synthetase (Mycobacterium tuberculosis (strain ATCC 25618 / H37Rv)) (UniProt P9WIL5). Nature of the assay: Recombinant Mtb pantothenate synthetase (PanC) inhibitors, coupled enzyme, confirmatory (AID 375).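 Further: 0% = full reaction with vehicle and 100% = no enzyme background.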 The conditions noted are these: coupled enzyme assay; at 10 µM, stronger effect = higher value.
Sequence of Pantothenate synthetase (Mycobacterium tuberculosis (strain ATCC 25618 / H37Rv)) (P9WIL5 whole entry, looked up): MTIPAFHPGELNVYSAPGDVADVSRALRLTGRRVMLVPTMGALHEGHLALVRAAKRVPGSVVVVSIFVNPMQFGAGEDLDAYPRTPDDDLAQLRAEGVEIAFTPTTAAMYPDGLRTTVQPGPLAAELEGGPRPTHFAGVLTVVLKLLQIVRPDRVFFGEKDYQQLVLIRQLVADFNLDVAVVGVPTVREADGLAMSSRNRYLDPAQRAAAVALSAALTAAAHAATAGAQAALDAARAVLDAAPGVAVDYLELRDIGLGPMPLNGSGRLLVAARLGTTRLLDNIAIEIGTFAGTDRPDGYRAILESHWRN

Consider `CSc1ccccc1NC(=O)c1cnc2n(c1=O)CCS2`, for which the inhibition is 7%.

Consider `Cc1ccc(CNC(=O)C2CCCN(S(=O)(=O)c3cnc[nH]3)C2)cc1` (stereo not drawn), for which the inhibition is 2%.

Consider `Cc1ccc2cc(C(c3nnnn3C3CCCC3)N3CCN(c4ccc(F)cc4)CC3)c(=O)[nH]c2c1` (stereo not drawn), for which the inhibition is 6%.

On to `Cc1ccc(Cn2c(NCCc3ccccc3)nc3c2c(=O)n(C)c(=O)n3C)cc1`, for which the inhibition was 4%.

For the compound `CCOC(=O)c1[nH]c2ccc(F)cc2c1NC(=O)C(C)N1CCc2cc(OC)c(OC)cc2C1` (stereo not drawn), the inhibition was 3%.

`Cc1cc(C)c2cc3c(ccn3C3OC[C@H](O)[C@H](O)[C@H]3O)cc2n1` (stereo partly drawn): the inhibition was 4%.

In the case of `Cc1ccc(Cn2c(SCC(N)=O)nc3c2c(=O)n(C)c(=O)n3C)cc1`, the inhibition was 0%.

Turning to `CCN1C(=C2C(=O)c3ccccc3C2=O)C=Cc2ccccc21`, the inhibition was 0%.

Regarding `Cn1c(SCC(=O)N2CCOCC2)nnc1-c1cnccn1`, the inhibition was 0%.

As to `O=C(NC12CC3CC(CC(C3)C1)C2)C1CCCN1C(=O)NC1CCCCC1` (stereo not drawn), the inhibition was 0%.

Take `Cc1ccc(F)cc1NC(=O)C1CCCN(c2ncccn2)C1` (stereo not drawn): the inhibition was 7%.

As for `CC12CCC(C(=O)N3CCN(C(=O)C45CCC(C)(C(=O)O4)C5(C)C)CC3)(OC1=O)C2(C)C`, the inhibition was 0%.

With `COc1cc(-c2noc(-c3ccccc3C(=O)NCc3ccco3)n2)cc(OC)c1OC`, the inhibition was 9%.

Turning to `O=C(O)CC1CCCC(c2ccccc2)C1=O` (stereo not drawn), the inhibition was 5%.

Take `Cn1c(=O)[nH]c(=O)c2c1nc(Br)n2CCCSc1nc2ccccc2o1`: the inhibition is 0%.

With `O=C(Nc1sc2c(c1C(=O)NCc1ccco1)CCCC2)c1ccc2c(c1)OCO2`, the inhibition is 1%.

Turning to `CCOC(=O)C1=C(C)NC(C)=C(C(=O)OCC)C1C(=O)OC1CCOC1=O` (stereo not drawn), the inhibition was 13%.

With `CC(=Nc1cccc(O)c1)c1sc2ccccc2c1O`, the inhibition is 0%.

Turning to `O=C(O)c1ccc(S(=O)(=O)Cc2ccccc2)cc1`, the inhibition is 0%.

Take `CCOC(=O)NC(=O)CSc1nnc(C)s1`: the inhibition was 4%.

Consider `CC1CCc2nn(CC(=O)N3CCN(C(=O)c4ccco4)CC3)cc2C1` (stereo not drawn), for which the inhibition is 10%.

For the compound `Cc1ccc(-c2cc(C(F)(F)F)n3ncc(C(=O)O)c3n2)cc1`, the inhibition is 5%.

In the case of `CCOC(=O)N1CCN(Cc2nc3c(c(=O)n(C)c(=O)n3C)n2Cc2ccc(F)cc2)CC1`, the inhibition was 2%.

For `CCCn1c(=N)n(CCOc2ccc(OC)cc2)c2ccccc21`, the inhibition is 0%.

For `Clc1ccc(Cc2nn3c(-c4ccncc4)nnc3s2)cc1`, the inhibition was 0%.

Consider `CCn1c(SCC(=O)c2ccc3c(c2)OCCO3)nnc1-c1ccco1`, for which the inhibition was 11%.

With `COc1ccc(N2CCN(c3nc4c(c(=O)[nH]c(=O)n4C)n3CCCc3ccccc3)CC2)cc1`, the inhibition is 13%.

For `CC(=O)c1cccc(NC(=O)N2C3CCC2CC(O)(c2cccnc2)C3)c1` (stereo not drawn), the inhibition is 0%.

Consider `O=C(O)Cn1cc(C(=O)c2ccco2)c2ccccc21`, for which the inhibition was 4%.

Regarding `CC(=O)c1ccc(NS(=O)(=O)c2ccccc2)cc1`, the inhibition was 0%.

Regarding `COc1cccc(CNC(=O)C2CCN(c3cnccn3)CC2)c1`, the inhibition is 0%.

Turning to `Cc1csc(NC(=O)c2sc3nc(-c4cccs4)ccc3c2N)n1`, the inhibition was 5%.

Take `CC1=C(C(=O)OCC(C)C)C(c2cc3c(cc2Br)OCO3)NC(=O)N1C` (stereo not drawn): the inhibition was 0%.

For `CC1(C)C2CCC1(CS(=O)(=O)NCc1ccc(C(=O)O)cc1)C(=O)C2` (stereo not drawn), the inhibition was 0%.

For the compound `COc1ccc(C2=NOC(C(=O)Nc3cc(Br)ccc3O)C2)cc1OC` (stereo not drawn), the inhibition is 3%.

For the compound `O=C(NCC1CCCO1)c1cccc(N2C(=O)C3C4C=CC(C4)C3C2=O)c1` (stereo not drawn), the inhibition is 11%.

Turning to `Cc1cc(N2C(=O)C(O)=C(C(=O)c3ccc(C)o3)C2c2cccs2)no1` (stereo not drawn), the inhibition was 0%.

Turning to `O=C(Nc1nc2c(s1)CCc1ccccc1-2)c1cccs1`, the inhibition was 8%.

As to `Nc1sccc1C(=O)c1ccccc1`, the inhibition was 4%.

On to `CCOC(=O)c1ccc2nc(NC(NC(C)=O)(C(=O)OC)C(F)(F)F)sc2c1` (stereo not drawn), for which the inhibition is 2%.

`O=C(CCn1c(=O)c2ccccc2n(CC(=O)NCCC2=CCCCC2)c1=O)NCc1ccco1`: the inhibition is 4%.

Consider `Cc1cc(C)nc(/N=C2\NC(=O)CC(C(=O)O)N2c2ccc(Cl)cc2)n1` (stereo not drawn), for which the inhibition is 0%.

Regarding `O=C(c1ncc[nH]1)c1ccccc1C(=O)N1CCOCC1`, the inhibition was 1%.

Turning to `COc1ccc(C(F)(F)F)cc1NC(=O)c1nc2nc(C)cc(C(F)F)n2n1`, the inhibition was 1%.

For the compound `CCCOc1ccc(S(=O)(=O)NCCCN2CCOCC2)c2ccccc12`, the inhibition was 0%.

For `O=C(Nc1cnn(Cc2ccc(Cl)cc2Cl)c1)c1noc2c1CCCC2`, the inhibition was 4%.

For the compound `CN(C)S(=O)(=O)Nc1ccc(Br)cc1F`, the inhibition was 0%.

In the case of `CCOC(=O)Cc1cc(=O)n2[nH]c(C)c(-c3ccc(OC)cc3)c2n1`, the inhibition is 6%.

Turning to `Cc1ccc(C2C(C(=O)c3sc(C)nc3C)=C(O)C(=O)N2CCN(C)C)o1` (stereo not drawn), the inhibition was 0%.

Regarding `CCC(C)(C)NC(=O)C(c1ccco1)N(C(=O)Cn1nnc2ccccc21)c1ccc2c(c1)OCO2` (stereo not drawn), the inhibition is 0%.

As to `COc1cc2c(cc1OC)CN(C(=O)CSc1nc3[nH]ncc3c(=O)n1-c1ccccc1)CC2`, the inhibition is 2%.

Regarding `Cc1cc2oc(C(=O)NC3CCS(=O)(=O)C3)c(C)c2cc1C` (stereo not drawn), the inhibition was 0%.

Turning to `CCOC(=O)c1[nH]c(C)c(C(=O)NCc2ccccn2)c1C`, the inhibition is 0%.

For `O=C(Nc1ccc(Cl)cc1C(=O)Nc1ccncc1)c1ccco1`, the inhibition was 4%.

With `CC(=O)NC(C)C(=O)OCC(=O)Nc1ccc(Br)cc1` (stereo not drawn), the inhibition is 0%.

On to `CCOC(=O)CNC(=O)Cn1cnc2c(nnn2-c2cccc(Cl)c2)c1=O`, for which the inhibition is 0%.

For the compound `N#Cc1nc(-c2ccco2)oc1NCCc1ccccc1`, the inhibition is 0%.

As to `COc1ccccc1N1CCN(c2cc(N3CCCC3)nc(C)n2)CC1`, the inhibition is 0%.

Turning to `CCn1c(SCC(=O)C(C)(C)C)nnc1-c1cnccn1`, the inhibition is 0%.

Regarding `Cc1cc(NC(=O)c2ccc3c(c2)C(=O)N(Cc2cccnc2)C3=O)no1`, the inhibition was 0%.

In the case of `Cc1ccc2nc(-c3ccccn3)cc(C(=O)N3CCN(c4ncccn4)CC3)c2c1`, the inhibition was 3%.

As for `Cc1cccc(C(=O)O)c1NC(=O)c1ccc(F)cc1`, the inhibition was 1%.

Turning to `CC(=O)c1ccc(-n2nnnc2SCC(=O)N2CCc3ccccc3C2)cc1`, the inhibition is 0%.

Regarding `CC1CCN(CCCNC(=O)c2cn(C)c3ccc(S(=O)(=O)N4CCCC4)cc3c2=O)CC1`, the inhibition is 0%.

For the compound `Cc1cc(NC(=O)CSc2nnc(C3CC3)n2C)no1`, the inhibition is 0%.

`Cn1c2c(c(=O)n(C)c1=O)C(c1cccc(Br)c1)C1C(=O)c3ccccc3C1=N2` (stereo not drawn): the inhibition is 9%.

Consider `COCCCNC(=O)C(Cc1ccccc1)NS(=O)(=O)c1ccc2c(c1)c(=O)n(C)c(=O)n2C` (stereo not drawn), for which the inhibition is 0%.

As for `CCSc1ccccc1C(=O)Nc1cccc(OC)c1`, the inhibition was 0%.

Regarding `Cc1ccccc1NC(=O)c1ccccc1`, the inhibition was 10%.

With `CCC(=O)Nc1nn(C)c2nc3c(C)cccc3cc12`, the inhibition is 0%.

For the compound `CCC1Oc2ccccc2N(CC(=O)Nc2ccc(OC)cc2OC)C1=O` (stereo not drawn), the inhibition was 0%.

For the compound `O=C(CCN1C(=O)C2C3C=CC(C3)C2C1=O)NC1CCCc2ccccc21` (stereo not drawn), the inhibition is 1%.

With `Cc1cc(NC(=O)CSc2nc3c(c(-c4cccnc4)c2C#N)CCC3)no1`, the inhibition is 0%.

Turning to `c1cc(C(c2nnnn2C2CCCC2)N2CCOCC2)ccn1` (stereo not drawn), the inhibition is 4%.

With `CC1(C)S[C@@H]2[C@H](NC(=O)C(C(=O)O)c3ccccc3)C(=O)N2[C@H]1C(=O)O` (stereo partly drawn), the inhibition is 0%.

For `CCOc1nc(NCCC2=CCCCC2)nc(N2CCOCC2)n1`, the inhibition is 0%.

In the case of `O=C(COn1nnc2ccc(C(F)(F)F)cc21)Nc1nnc(-c2ccccc2)o1`, the inhibition is 0%.

Take `Cn1c(SCC(=O)N2CCOCC2)nnc1-c1cccc(NC(=O)c2ccccc2F)c1`: the inhibition was 0%.

Take `Cc1c(OCC(F)(F)F)ccnc1CS(=O)c1nc2ccccc2[nH]1` (stereo not drawn): the inhibition was 6%.

For the compound `Cc1ccc(C2Nc3ccccc3-c3nc4ccccc4n32)o1` (stereo not drawn), the inhibition is 0%.

On to `CCCSc1nc2c(c(=O)[nH]c(=O)n2C)n1CCc1ccccc1`, for which the inhibition was 5%.

For the compound `O=C(Nc1ccon1)c1csc2c1CCCC2`, the inhibition is 6%.

Consider `COc1ccc(/C(O)=C2\C(=O)C(=O)N(c3cc(C)on3)C2c2ccccc2OC)cc1` (stereo not drawn), for which the inhibition is 0%.

`CC(C)NC(=O)c1ccc2c(c1)nnn2C`: the inhibition is 0%.

On to `O=C(Nc1ccc2c(c1)OCO2)c1cccc(Cl)c1`, for which the inhibition was 0%.

For `Cc1cccc2cc(C#N)c(NCCNC(=O)NC3CCCCC3)nc12`, the inhibition is 1%.

In the case of `CC(=O)NC(Cc1cc(C)ccc1C)C(=O)N1CCN(C(=O)Nc2ccc(C(C)=O)cc2)CC1` (stereo not drawn), the inhibition was 0%.

As for `CC(C)CC(=O)CN1C(=O)C2(OCCO2)c2ccccc21`, the inhibition was 0%.

For the compound `C=CCOC(=O)C1=C(C)OC(N)=C(C#N)C1c1ccc2c(c1)OCO2` (stereo not drawn), the inhibition was 9%.

`O=C(c1ccco1)N1CCN(c2cccc(Cl)c2)CC1`: the inhibition is 0%.

In the case of `CN(C)S(=O)(=O)c1ccc(C(=O)N2CCC(c3nc4ccccc4o3)CC2)cc1`, the inhibition was 5%.

`CCOC(=O)c1ccc(NC(=O)CSc2nnc(COc3ccccc3)n2C)cc1`: the inhibition was 0%.

As for `Cc1ccc2[nH]cc(C(=O)CN3CCC4(CC3)OCCO4)c2c1`, the inhibition is 0%.

Take `Cc1ccc(C)c(N2CCN(CCCNC(=O)Cn3cc4c(n3)CCC(C)C4)CC2)c1` (stereo not drawn): the inhibition was 8%.

With `COc1ccc(OCCSc2nc3ccccc3n2CC(=O)O)cc1`, the inhibition is 2%.

As for `Cn1cccc1Cc1nnc(SCC(=O)Nc2ccccc2F)n1CCc1ccccc1`, the inhibition is 0%.

Regarding `CCOc1nc(SCCOc2ccccc2)nc(N(C)C)n1`, the inhibition is 4%.

Consider `CCOC(=O)c1c(C)oc2ccc(O)c(CN3CCCCC3)c12`, for which the inhibition is 12%.
